Among the data in PubChem BioAssay AID463173 (ICCB-Longwood Screening Facility, Harvard Medical School, 2010) are survival values, retold here.

The whole screen tested about 52,000 compounds, of which about 4,300 (8.3%) were called active. The list comes from a sample in which actives are over-represented; it also holds similar structures and randomly drawn compounds. A number with no mark means an inactive call. Rule as the data show it: active = survival mostly below about 52% (no sharp cut-off); inactive = mostly above about 56%.

The subject of this assay is DeltatarO mutant. The assay is described as follows: S. aureus survival, RN4220 and DeltatarO strains – OD600, teichoic acid synthesis inhibitors, primary screen (AID 463173). Particulars: S. aureus RN4220 wild type/DeltatarO growth, OD600, 18 h, active compounds read low, screened at 18.75 µg/mL (by protocol).
For `Cc1cccc(-n2c(SCC(=O)Nc3ccc(C)c(C)c3)nc3n[nH]c(C)c3c2=N)c1`, the survival was 87%.
On to `CC(CNC(=O)c1ccc(Cn2c(=O)c3cccn3c3cccnc32)cc1)c1ccccc1` (stereo not drawn), for which the survival is 41% (active).
The result for `Cc1ccccc1-c1nc(CNC(=O)NC2CCCCC2)c(C)o1` reads 67%; that for `Cc1nc(N2CCCCC2)c(C#N)c2c1COC(C)(C)C2`, 81%.
Turning to `CC1CCN(C(=O)c2cc(-c3cccc(Cl)c3)on2)CC1`, the survival is -15% (active).
The result for `CCOC(=O)c1ccc(NC(=O)CC2Nc3cccc4cccc(c34)NC2=O)cc1` (stereo not drawn) reads 28% (active).
In the case of `Cc1c(-c2ccccc2)nc2ccccc2c1C(=O)O` it was 95%; in that of `COc1ccc(OC)c(NC(=O)c2cc(S(=O)(=O)NCCc3ccc(Cl)cc3)ccc2F)c1`, 70%.
As for `Cc1cccc(C(=O)Nc2sc3c(c2C(=O)NCc2ccco2)CCCC3)c1`, the survival is 83%.
The result for `CCN(CC)C(=O)c1cc2c(n(-c3ccc(OC)cc3)c1=O)CC(C)(C)CC2=O` reads 70%.
In the case of `O=C(Nc1ccccc1C(F)(F)F)c1cc(-c2ccc3c(c2)OCCO3)on1` it was 117%.
In the case of `Cc1ccc2oc(-c3cc(NC(=O)c4ccco4)ccc3Cl)nc2c1` it was 0% (active); in that of `CCc1ccc(NC(=O)Cn2c(=O)n(CCC(=O)NCc3ccc4c(c3)OCO4)c(=O)c3ccccc32)cc1`, 91%; in that of `Cc1ccc(C(C)C)c(OCCCn2c(=O)oc3ccc(C)cc32)c1`, -5% (active).
On to `CCOc1ccc(NS(=O)(=O)c2ccc3[nH]cc(C(=O)NCc4ccccc4)c(=O)c3c2)cc1`, for which the survival is 79%.
In the case of `COc1ccc(Br)cc1CNC(=O)c1ccc2c(c1)nc1n2CCC(C)C1` (stereo not drawn) it was 75%.
The result for `O=C(CSc1ncc(CO)n1Cc1ccccc1)Nc1nc2ccccc2s1` reads 122%.
Turning to `Cc1nn(-c2ccc(N3CCOCC3)nn2)c(C)c1CCC(=O)NCc1ccc(Cl)cc1`, the survival was 107%.
Take `CC(=O)Nc1ccc(OC(=O)c2ccco2)cc1`: the survival is 71%.
In the case of `CCC(=O)N1CCc2cc(S(=O)(=O)CCC(=O)N3CCN(c4cccc(C)c4)C(C)C3)ccc21` (stereo not drawn) it was 76%; in that of `O=C(Nc1nnc(N2CCCCCC2)s1)Nc1ccccc1C(F)(F)F`, 80%.
As for `CC(=O)N1CCc2nc3sc(C(=O)Nc4ccc(Cl)cc4F)c(N)c3c(C(F)(F)F)c2C1`, the survival is 75%.
In the case of `Cc1ccc(OCCn2c(CNc3ccccc3C)nc3ccccc32)cc1` it was 42% (active).
Regarding `COc1ccc2c(Sc3ccccc3)c(C(=O)NCc3cc(Br)ccc3OC)[nH]c2c1`, the survival was 95%.
In the case of `CSc1ncc(C(=O)N2CCN(c3cccc(Cl)c3)CC2)c(C)n1` it was 0% (active).
The result for `CCC(C(=O)Nc1cc(F)ccc1F)n1nc(C)c2c(C)n(-c3ccc(C)cc3)nc2c1=O` (stereo not drawn) reads 87%; that for `O=C1CC(c2ccccc2)Cc2[nH]c(=O)c(-c3nc(-c4ccc(Cl)cc4)cs3)cc21` (stereo not drawn), 72%.
With `Cc1ccc2oc(-c3ccc(C)c(NC(=O)c4ccc5c(c4)OCCO5)c3)nc2c1`, the survival was 48%.
On to `CC(=O)N1CCCc2cc(S(=O)(=O)N3CCCC(C(=O)Nc4ccc(C)cc4C)C3)ccc21` (stereo not drawn), for which the survival was 71%.
As to `COc1cc2c(cc1OC)C1=C(C#N)CN(C3CCCCC3)CN1CC2`, the survival is 83%.
Regarding `CCc1nnc2c3ccccc3nc(Nc3ccccc3OC)n12`, the survival was 57%.
In the case of `COC(=O)c1c(NC(=O)CCCOc2ccc(C)cc2)sc2c1CCCC2` it was 8% (active).
The result for `COC(=O)c1ccccc1NC(=O)C1(c2cccs2)CCOCC1` reads 83%; that for `Cc1cc(Br)ccc1NC(=O)CCS(=O)(=O)c1cccc2nonc12`, 83%; that for `CCN(c1cccc(C)c1)c1ncnc2c1cnn2-c1cccc(Cl)c1`, 70%.
The result for `CCOc1ccc(C2C=C(c3cccc(OC)c3)Nc3nnnn32)cc1` (stereo not drawn) reads 45% (active); that for `O=C(NC1CCCCCC1)c1cc2c(Cl)nc3ccccc3c2s1`, 116%.
Regarding `O=C(/C=C\c1ccc2c(c1)OCO2)NC1CC(=O)N(c2cccc(F)c2)C1` (stereo not drawn), the survival is 67%.
In the case of `CCOC(=O)c1cnc2c(ccc3ccccc32)c1Nc1ccccc1O` it was 69%.
Regarding `Cc1ccccc1Cn1nnc2c(=O)[nH]c(C3CCN(C(=O)c4ccccc4)CC3)nc21`, the survival was 17% (active).
The result for `COCCNC(=O)c1c(NC(=O)c2cc(=O)c3cc(Cl)ccc3o2)sc2c1CCCC2` reads 49%; that for `O=C(CCn1ccc2cc(S(=O)(=O)N3CCCC3)ccc21)NCc1ccccc1F`, 94%.
As for `Nc1ccc2nc(-c3ccc(O)cc3)sc2c1`, the survival was 120%.
As to `CCOc1ccc(CC(=O)NCC(c2cccs2)S(=O)(=O)c2ccc(F)c(C)c2)cc1` (stereo not drawn), the survival was 67%.
The result for `COc1cc2c(-c3ccccc3C)nc3c(c(C)nn3-c3ccccc3)c2cc1OC` reads 35% (active); that for `Cc1ccc(-c2nc3ccccc3[nH]2)cc1NC(=O)COc1ccc(Cl)cc1Cl`, 18% (active).
The result for `CC(=O)N1CCc2cc(Br)cc(S(=O)(=O)NCCc3ccc(Cl)cc3)c21` reads 45% (active).
In the case of `COC(=O)c1cc(NC(=O)Cn2ncc3c([nH]c4ccccc43)c2=O)cc(C(=O)OC)c1` it was 66%.
Take `CCOc1ccccc1NS(=O)(=O)c1cnc(N)nc1`: the survival is -1% (active).
Turning to `COc1ccc(C2C(C(=O)Nc3ccccc3)=C(C)Nc3c(C(=O)Nc4ccccc4)cnn32)cc1` (stereo not drawn), the survival was 126%.
The result for `CCOc1ccc(-n2nc3ccc(NC(=O)c4cccc(F)c4)cc3n2)cc1` reads 84%; that for `O=C(Nc1ccc(C(F)(F)F)cc1)c1cc(S(=O)(=O)NC2CCCCCC2)ccc1F`, 25% (active).
The result for `CCc1cccc(CC)c1NC(=O)c1c(C)oc2ccc(O)c(CN3CCCC3)c12` reads 113%; that for `Cc1nn(C(=O)c2cccc(Cl)c2)c(C)c1S(=O)(=O)N1CCOCC1`, 82%; that for `COc1ccc(NC(=O)C2CCCN2S(=O)(=O)c2ccc3nc(-c4ccccc4)[nH]c3c2)cc1` (stereo not drawn), 77%.
In the case of `Cc1ccc2[nH]c(=O)cc(C(=O)O)c2c1` it was 99%; in that of `COc1cccc(-c2nc3c(C#N)c[nH]n3c2NC2CCCCC2)c1OC`, 60%.
On to `O=C(CCN1N=C(c2ccccc2)CCC1=O)NCCc1ccc(Cl)cc1`, for which the survival was 122%.
The result for `Cc1ccc(C)c(NC(=O)CSc2nc3nccnc3c(=O)n2CCc2c[nH]c3ccccc23)c1` reads 37% (active).
In the case of `Cc1cc(C)nc(N(C#N)Cc2ccccc2)n1`, the survival is 100%.
In the case of `CCCSc1ncc(Cl)c(C(=O)Nc2sc3c(c2C(=O)NCCOC)CCCC3)n1` it was 92%; in that of `CN(Cc1ccccc1)S(=O)(=O)c1nnc(NC(=O)c2ccccc2)s1`, 26% (active); in that of `COc1ccccc1NC(=O)c1c(NC(=O)Cc2ccccc2)sc2c1CCC(C(C)(C)C)C2` (stereo not drawn), 126%.
In the case of `Cc1oc(-c2ccccc2F)nc1CSCC(=O)NCc1ccccc1` it was 41% (active); in that of `Cc1ccc(C)c(-c2[nH]c3c(c2-c2c(-n4cccc4)n(C)c(=O)n(C)c2=O)c(=O)n(C)c(=O)n3C)c1`, 64%.
In the case of `COc1ccc(-n2c(=O)[nH]c3cc(C(=O)NCCc4ccccc4)ccc3c2=O)cc1OC` it was 94%; in that of `Cc1ccc(-c2nc3sccn3c2Nc2ccc(C)c(C)c2)cc1`, 36% (active).
Turning to `COc1cc(CN(C(=O)Nc2cccc(Cl)c2)c2ccccn2)cc(OC)c1OC`, the survival was 68%.
The result for `Cc1cc(C)n(-c2nc3cc(Cl)ccc3nc2Nc2ccc(C)c(F)c2)n1` reads 91%; that for `O=C(CSc1nccn1Cc1ccc(F)cc1)NCc1ccc(F)cc1`, 71%.
The result for `COc1ccc(C2CC(=O)c3cc(-c4nc(-c5ccc(Cl)cc5)cs4)c(=O)[nH]c3C2)cc1` (stereo not drawn) reads 167%; that for `COc1cc(C(=O)Oc2c(Sc3ccc(C)cc3)c(C)nn2-c2ccccc2)cc(OC)c1OC`, 109%.
`CCOC(=O)c1c(NC(=O)/C=C/c2ccc(C)cc2)sc2c1CCCC2`: the survival is 22% (active).
In the case of `COc1ccc(S(=O)(=O)Nc2cc(-c3cn4ccc(C)cc4n3)ccc2C)cc1OC` it was 62%.
On to `O=C(CN1CCC(n2nnc3cc(C(F)(F)F)ccc32)CC1)Nc1ccc(N2CCCC2)cc1`, for which the survival was 86%.
In the case of `Cc1ccc(SCC(=O)Nc2ccc(O)c(-c3nc4cc(C)ccc4o3)c2)cc1` it was 64%.
For `COc1ccc(CCNC(=O)c2ccc3c(c2)CCN3S(=O)(=O)c2ccccc2)cc1`, the survival was 44% (active).
The result for `Cc1cc(C)c(S(=O)(=O)NCC(c2ccco2)N2CCOCC2)c(C)c1` (stereo not drawn) reads 89%; that for `Cc1ccc2[nH]c3c(=O)n(CC(=O)N(CCN(C)C)Cc4ccccc4)ncc3c2c1`, 97%; that for `CCN(c1ccccc1)S(=O)(=O)c1nnc(NC(=O)C(C)Oc2ccccc2)s1` (stereo not drawn), 43%.
The result for `O=C(CN1C(=O)CC(c2ccco2)Sc2ccccc21)Nc1cccc(C(F)(F)F)c1` (stereo not drawn) reads 103%; that for `CC(C)OCCCN1C(=O)c2[nH]nc(-c3ccccc3O)c2C1c1ccccc1F` (stereo not drawn), 46%.
Take `O=C(CSc1cn(CCNC(=O)c2cccc(C(F)(F)F)c2)c2ccccc12)Nc1ccc2c(c1)OCCO2`: the survival is 87%.
In the case of `CCOC(=O)C1=C(CN2CCN(c3ccc(C)cc3C)CC2)NC(=O)NC1c1ccc(OC)cc1` (stereo not drawn) it was 97%; in that of `O=C(CNCC1CCCO1)Nc1ccccc1-n1cccc1` (stereo not drawn), 70%.
Take `COc1ccc(-c2nc3ccc(NS(=O)(=O)c4ccc(C)cc4)cc3o2)cc1`: the survival is 45%.
In the case of `CCCN1C(=O)C(O)(CC(=O)c2ccc(C(C)C)cc2)c2ccccc21` (stereo not drawn) it was 142%.
The result for `CCOC(=O)c1ccc2nc(C)cc(Nc3ccc(OC(C)C)cc3)c2c1` reads 133%; that for `CCOc1ccccc1NC(=O)c1c(NC(=O)Cc2ccccc2)sc2c1CCCC2`, 81%; that for `COC(=O)c1ccccc1NS(=O)(=O)c1cc2c(cc1C)N(C)CCO2`, 87%.
In the case of `Cc1nc2ccc(S(=O)(=O)CCC(=O)Nc3ccc(Cl)cc3)cc2s1` it was 44%.
Consider `CCOc1ccc(-c2cn3c(n2)sc2cc(C(=O)NCCCN4CCCCC4)ccc23)cc1`, for which the survival was -1% (active).
In the case of `CC1CCCc2sc3nc(SCC(=O)c4ccc(Br)cc4)nc(N)c3c21` (stereo not drawn) it was 42%.
